TGFb SMAD3 inh = blocks TGF-b signaling; Potency, µM (titrated, usually from 46.1 µM), for the others: at the highest dose activity, negative = inhibition, hits mostly inhibitors; AID 588855; actives 1.2% (n = 410,000); HepG2 CAGA-GFP TGF-b/SMAD3 reporter, GFP fluorescence, 18 h; TGF-beta stimulated, 500 pg/mL final; further: potency means the concentration at half of the fitted maximal effect; on the % scale 0 is the no-effect control and ±100 the full control effect; nearly all actives have a fitted effect of over 65% in size
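First, reporter cells (HEPG2 CAGA-GFP) rested 2 h at 37 degrees C. Next, compounds were pinned in and TGF-beta added to 500 pg/mL final. After 18 h, GFP was imaged per cell and summed per well.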
ATXN2 expr inh = ATXN2 expression inhibition | actives 0.72% (n = 360,000) | Potency, µM (doses to about 57 µM), without a hit: top-dose activity change, negative = inhibition, usual class: inhibitors | HEK-293 ATXN2-luciferase reporter, luminescence, 24 h | AID 1745845; further: potency means the concentration at half of the fitted maximal effect; on the % scale 0 is the no-effect control and ±100 the full control effect; nearly all actives have a fitted effect of over 55% in size
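qHTS (up to 57 uM final) was run with 24 h compound exposure of reporter cells at 37 °C. Each well was multiplexed: SteadyGlo luminescence measured ATXN2-luciferase expression after a fluorogenic Gly-Phe-AFC viability readout (25 uM final).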
HepG2 tox = counter-screen for TGF-b inhibitors: cytotoxicity in HepG2 cells; HepG2 CAGA-GFP viability, ATP luminescence, 18 h; Potency, µM (top dose mostly 46.1 µM), without a hit: at the highest dose activity change, negative = cytotoxicity, usual class: cytotoxic; actives 0.76% (n = 410,000); AID 588856; further: potency means the concentration at half of the fitted maximal effect
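HepG2 CAGA-GFP cells (1000/well, DMEM with 1% FBS) received compound, then TGF-beta at 500 pg/mL final, and were incubated 18 hours at 37 degrees C. Viability was read by CellTiter-Glo luminescence. Media-only wells were set as complete cell-killing and DMSO as no toxicity.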
IL-1B inflam inh = inhibitors of inflammasome signaling (IL-1 beta secretion). THP-1 LPS/ATP IL-1B secretion, AlphaLISA, 16 h; stronger effect = lower value. activity change, % at 57.5 µM. actives 4.7% (n = 360,000); in the data active means activity change below about -50%; inconclusive means mostly about -30% to -49%; further: on the % scale 0 is the no-effect control and ±100 the full control effect
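Secreted IL-1B measured by AlphaLISA bead assay after 16 h compound exposure of THP-1 cells; compounds (final up to 57.5 uM) added 1 h before LPS (250 ng/mL) and ATP (1.25 mM) stimulation; lower signal means less secretion.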
ATXN viability = reduces viability in counter-screen for ATXN expression inhibitors; S2 cells (HEK-293 line with an ATXN2-luciferase reporter) viability, CellTiter-Fluor protease fluorescence, 24 h; Potency, µM (titrated, usually from 56.7 µM), most hits filed as cytotoxic; actives 0.49% (n = 400,000); further: potency means the concentration at half of the fitted maximal effect; nearly all actives have a fitted effect of over 40% in size
* marks the source's active call; other numbers are inactive results; i = inactive; ? = inconclusive; nt = not tested or not shown; ! = not active in a repeat; [ ] = another dose, or the depositor's remark. This is a sample that favours compounds with a hit; in the whole collection about 5.7% have one here. Unless noted, the call rests on the fitted dose curve; in most records, active means well fitted curve in the direction sought with a large enough effect; inconclusive means small, poorly fitted or top-dose-only effect, or another doubt; inactive means no such curve, though single readings can be large; an effect the other way counts as inactive or inconclusive.

SMILES	TGFb SMAD3 inh	ATXN2 expr inh	HepG2 tox	IL-1B inflam inh	ATXN viability
Cc1ccc(-c2nc(CS(=O)CC(=O)NC3CCCC(C)C3C)c(C)o2)cc1 (configuration not stated)	?	-12%	1%	-54*	i
CC[n+]1c(-c2ccccc2)c2cc(N)ccc2c2ccc(N)cc21	?	7.1µM*!	-14%	-99*	?
CCOC(=O)C(NC(=O)C(Cc1ccc(N(CCCl)CCCl)cc1)NC(C)=O)C(C)C (configuration not stated)	-4%	-3%	14%	3	i
CCOC(=O)[C@]12Cc3c(cc(OC)c(OC)c3OC)[C@H]1N(C(C)C)C(=O)c1ccccc12	nt	?	nt	-114*	?
O=C1NCc2c1c1c3ccccc3[nH]c1c1[nH]c3ccccc3c21	?	nt	13µM*	nt	nt
O=C(/C=C/c1ccccc1)c1c(O)n(CCc2ccccc2)c(=O)[nH]c1=O	2%	-31%	2%	-23	?
COc1cc(=O)n2c(c1C(=O)N(C)Cc1nonc1C)CCN(C(=O)C1C(C)(C)C1(C)C)CC2	nt	nt	nt	nt	i
OC(c1ccccc1)(c1ccccc1)C1CN2CCC1CC2 (configuration not stated)	-6%	4%	-10%	-26	i
Oc1ccc(-[n+]2c(-c3ccccc3)cc(-c3ccccc3)cc2-c2ccccc2)cc1	?	13µM*	-35%	-95*	?
CCOc1cc2c(cc1OCC)-n1cccc1C(c1ccc(C)cc1C)NC2 (configuration not stated)	?	?	-17%	-90*	?
Cc1cccc(NC(=O)Cn2c(=O)oc3cc(S(=O)(=O)N4CCCCCC4)ccc32)c1	nt	nt	-34%	nt	nt
CCOC(=O)C(O)(c1ccc(NC(=S)NC(=O)c2ccc(Cl)cc2Cl)c(C)c1)C(F)(F)F (configuration not stated)	?	-16%	-97%	-54*	i
COc1ccc(OC)c(CNC(=O)CCS(=O)(=O)c2ccc3c(c2)oc(=O)n3C)c1	?	4%	-1%	18	i
Cc1cc(C)c2c(ccc3cccc[n+]32)c1	-27%	-21%	-13%	-61*	i
CNCCCN1c2ccccc2CCc2ccccc21	24%	?	-32%	-58*	?
COc1ccc(-n2c(/C=C/c3ccc(O)cc3)nc3ccccc3c2=O)cc1	?	?	-28%	-54*	nt
COc1cc2c(cc1OC)[C@@H]1C(=O)c3ccc4c(c3O[C@@H]1CO2)C[C@H](C(C)C)O4	?	?	-32%	?	i
CCCOP(=O)(OCCC)c1nc(-c2ccccc2)oc1NCc1ccccc1	?	-13%	-51%	-116*	i
c1ccc(CCN2CCCCC2)cc1	6%	nt	5%	nt	nt
CC[N+]1(CC)CCC(OC(=O)C(O)(c2ccccc2)c2ccccc2)C1 (configuration not stated)	nt	4%	nt	nt	i
CCCCn1nnnc1C(CCSC)N1CCC(n2c(=O)[nH]c3ccccc32)CC1 (configuration not stated)	-34%	-31%	-26%	-4	?
Cc1c(C(=O)Nc2cccc(C(F)(F)F)c2)cc(-c2ccccc2)n1CCCN1CCOCC1	nt	-14%	nt	nt	nt
Cc1nn(C)c(C)c1C1C(C#N)=C(N)Oc2n[nH]c(C)c21 (configuration not stated)	?	-7%	3%	0	i
Brc1ccc2c(c1)C(OC1CN3CCC1CC3)c1ccccc1CS2 (configuration not stated)	?	?	-124%	-80*	?
O=C(CCl)Nc1sccc1C(=O)c1ccccc1	?	-32%	-166%	-103*	?
SMILES	TGFb SMAD3 inh	ATXN2 expr inh	HepG2 tox	IL-1B inflam inh	ATXN viability
CC(O)C1C=CC=CC(=O)OC2CC3OC4C5OC5(C)CCC4(COC(=O)C4OC4(C)C(O)CO1)C2(C)C31CO1 (configuration not stated)	0.25µM*	?	7%	-100*	0.0067µM*
N#CC(C#N)=NNc1ccc([N+](=O)[O-])cc1	?	0%	-52%	-91*	14µM*
CCOC(=O)Cn1c(=O)oc2cc(S(=O)(=O)Nc3cc(OC)cc(OC)c3)ccc21	?	nt	-32%	nt	nt
CC(=O)OC(C)(C)/C=C/C(=O)C(C)(O)C1[C@H](O)C[C@@]2(C)C3CC=C4C(CC[C@@H](O)C4(C)C)[C@]3(CO)C(=O)C[C@]12C (some centres not stated)	?	?	-17%	-98*	?
N=C1c2ccccc2CN1NC(=O)c1ccc(Br)cc1	-12%	-1%	-19%	-102*	i
CCC(=O)Nc1ccc(C(=O)OCc2ccccc2Cl)cc1	8%	70%	-7%	1	?
COc1cccc(OC)c1C1=NCC(=O)Nc2c1oc1ccc(Br)cc21	16µM*	0%	-20%	21	?
COc1ccc(CN2CCc3nc(N4CCN(c5ccc(F)cc5)CC4)ncc3C2)c(OC)c1OC	?	?	-25%	nt	i
COc1ccc2c3c([nH]c2c1)C(C)=NCC3	7%	0%	-9%	-84*	nt
Clc1ccc(CNCCc2ccc3c(c2)OCO3)cc1	-3%	?	-26%	-84*	i
COc1ccc(-[n+]2c(-c3ccccc3)cc(-c3ccccc3)cc2-c2ccccc2)cc1	?	?	-36%	-76*	?
Cc1cc(OC(=O)N(C)C)nc(SCc2c(Cl)cccc2Cl)n1	-27%	nt	8.9µM*	-6	i
COc1ccc(CNc2oc(-c3cccc4ccccc34)nc2P(=O)(OC)OC)cc1	?	nt	-7%	-24	i
COCCCN1Cc2ccccc2C1=N	20%	-8%	-4%	17	i
Cc1ccc(CN2C3CCCC2CC(NC(=O)Nc2cccc(F)c2)C3)cc1 (configuration not stated)	0%	-12%	-52%	-70*	i
CN(C)c1ccc([P+](=O)c2ccc(N(C)C)cc2)cc1	8%	11%	-2%	-21	i
CN(C)c1ccc(/C=C/c2cc[n+](C)c3ccccc23)cc1	7.1µM*	?	-70%	-102*	6µM*
CC(C)OP(=O)(OC(C)C)C(NC(=O)c1ccccc1Br)C(N)=O (configuration not stated)	-1%	14%	-30%	22	i
CC(C)(O)C=CC(=O)[C@](C)(O)[C@H]1[C@H](O)C[C@]2(C)[C@@H]3CC=C4[C@@H](C=C(O)C(=O)C4(C)C)[C@]3(C)C(=O)C[C@@]12C	nt	1.5µM*	nt	nt	nt

Compound activity deposited in PubChem by National Center for Advancing Translational Sciences (NCATS).
